Bioassay records: PubChem, Broad Institute
This is a sample that favours compounds with a hit; in the whole collection about 2.4% have one here.
C diff growth: C. difficile growth inhibitors, primary screen, HTS; Clostridium difficile clinical isolate growth, OD600, 24 h; active compounds read low; growth activity, negative = inhibition, % at 16 µg/mL (by protocol); 86,000 compounds, 0.25% hits;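 active = mean growth activity at or below -80% and every replicate also at or below -80%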;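 also: 0% = DMSO wells and -100% = levofloxacin 16 µg/mL wells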
Pf Dd2 growth: P. falciparum Dd2 growth inhibitors, primary screen, SYBR Green fluorescence, single dose replicates; 94,000 compounds, 2.3% hits; 72 h; active compounds read low; activity change, % at 10 µM; in the data active = activity change below about -80%
* marks the source's active call; other numbers are inactive results; . = no result shown; ! = not active in a repeat.

SMILES	C diff growth	Pf Dd2 growth
COc1ccc(S(=O)(=O)Nc2ccc3c(c2)C(=O)N([C@@H](C)CO)C[C@H](C)[C@@H](CN(C)S(=O)(=O)c2ccc(C)cc2)OCCCC[C@H](C)O3)cc1	.	-82.8*
COc1ccc2c3c(n(C)c2c1)[C@@H](CO)N(C(C)=O)CC31CN(C(=O)Nc2ccc(F)cc2)C1	8.2	-63.5
C[C@@H]1CCCCO[C@@H](CN(C)C(=O)Nc2cccc3ccccc23)[C@H](C)CN([C@@H](C)CO)C(=O)c2cc(NC(=O)Nc3ccc(C(F)(F)F)cc3)ccc2O1	2.9	-14.1
C[C@@H]1CN([C@@H](C)CO)C(=O)c2c(c3ccccc3n2C)-c2ccccc2CO[C@@H]1CN(C)S(=O)(=O)c1ccc([N+](=O)[O-])cc1	-9.6	-77.2
COc1ccc(S(=O)(=O)N(C)C[C@H]2OCCCC[C@H](C)Oc3ccc(NC(=O)Nc4cccc5ccccc45)cc3C(=O)N([C@@H](C)CO)C[C@@H]2C)cc1	2.0	-71.4
C[C@@H]1CN([C@H](C)CO)S(=O)(=O)c2ccc(-c3ccncc3)cc2O[C@@H]1CN(C)Cc1ccc(Oc2ccccc2)cc1	-0.8	-86.9*
CN1C(=O)c2cc(NC(=O)C3CCCC3)ccc2OC[C@H]2O[C@H](CC(=O)O)CC[C@H]21	-4.7	3.5
COc1ccc(S(=O)(=O)Nc2ccc3c(c2)C(=O)N([C@H](C)CO)C[C@@H](C)[C@@H](CN(C)Cc2ccncc2)OCCCC[C@@H](C)O3)cc1	3.0	-49.9
CCCN(C)C[C@@H]1Oc2cc(C#Cc3ccc(OC)cc3)ccc2S(=O)(=O)N([C@H](C)CO)C[C@@H]1C	6.3	-62.5
C/C=C/c1ccc([C@H]2[C@@H](CO)N(CC3CC3)[C@H]2CNS(C)(=O)=O)cc1	-4.5	-12.2
COc1ccc(S(=O)(=O)N(C)C[C@@H]2OCCCC[C@H](C)Oc3ccc(NC(=O)Nc4cccc5ccccc45)cc3C(=O)N([C@H](C)CO)C[C@H]2C)cc1	0.6	-86.2*
CCCNC(=O)C[C@@H]1CC[C@H]2[C@@H](COC[C@@H](O)CN2C(=O)Nc2ccc(Cl)c(Cl)c2)O1	-102.8*!	-7.5
C[C@@H]1CN([C@@H](C)CO)C(=O)c2cc(NC(=O)Nc3ccccc3)ccc2O[C@@H](C)CCCCO[C@H]1CN(C)CC1CCCCC1	8.6	-75.0
C[C@@H]1CCCCO[C@H](CN(C)C(=O)C2CCCCC2)[C@H](C)CN([C@H](C)CO)C(=O)c2cc(NS(=O)(=O)c3cccs3)ccc2O1	2.2	-37.6
C[C@H](CO)N1C[C@H](C)[C@@H](CN(C)Cc2ccccc2)Oc2ccc(NC(=O)Nc3ccc(F)cc3)cc2CC1=O	-0.5	-88.3*
Cc1noc(C)c1S(=O)(=O)N(C)C[C@@H]1Oc2ccc(NC(=O)Nc3ccc(C(F)(F)F)cc3)cc2CC(=O)N([C@H](C)CO)C[C@H]1C	3.6	-40.2
O=C(c1ccc2c(c1)OCO2)N1CC(=O)N2[C@H](C1)[C@H](c1ccc(C#Cc3ccccc3)cc1)[C@@H]2CO	2.5	1.4
C[C@@H]1CN([C@@H](C)CO)C(=O)c2c(c3ccccc3n2C)-c2ccccc2CO[C@H]1CN(C)S(=O)(=O)c1ccc([N+](=O)[O-])cc1	-28.2	-76.3
CCCN1[C@@H]2c3cccc(=O)n3C[C@@H]2[C@@H](CO)[C@@H]1C(=O)N[C@H](C)c1ccccc1	-4.1	3.7
CNC(=O)C[C@@H]1CC[C@H]2[C@@H](COc3ccc(NC(=O)C4CCCCC4)cc3C(=O)N2C)O1	-1.7	12.6
Cc1noc(C)c1NC(=O)Nc1ccc2c(c1)C(=O)N([C@H](C)CO)C[C@H](C)[C@@H](CN(C)C(=O)Nc1cccc3ccccc13)OCCCC[C@H](C)O2	4.1	-6.0
COc1cccc(C#Cc2cnc3c(c2)C(=O)N([C@H](C)CO)C[C@H](C)[C@@H](CN(C)C(=O)C2CCOCC2)O3)c1	0.0	-81.4*
COCC(=O)Nc1ccc2c(c1)[C@@H]1C[C@@H](CC(=O)NCc3ccccc3OC)O[C@@H](CO)[C@@H]1O2	-3.5	-18.4
Cc1ccc(-c2ccc([C@@H]3[C@H](CO)N4CCCCN(C(=O)Nc5cccc(F)c5)C[C@@H]34)cc2)cc1	-97.9*	-42.3
COCC(=O)N(C)C[C@H]1Oc2cc(C3=CCCC3)ccc2S(=O)(=O)N([C@H](C)CO)C[C@H]1C	-2.0	7.6
SMILES	C diff growth	Pf Dd2 growth
COc1ccc2c3c([nH]c2c1)[C@@H](CO)N(Cc1ccccc1)CC31CCN(C(C)=O)CC1	.	20.4
COc1ccc(NC(=O)N(C)C[C@@H]2Oc3cc(-c4ccc(C)cc4)ccc3S(=O)(=O)N([C@H](C)CO)C[C@H]2C)cc1	0.7	-89.2*
C[C@@H]1CCCCO[C@@H](CN(C)S(=O)(=O)c2ccc(Cl)cc2)[C@H](C)CN([C@@H](C)CO)C(=O)c2cc(NC(=O)c3ccccc3)ccc2O1	1.6	-69.5
COc1ccc2c3c(n(C)c2c1)[C@H](CO)N(C(=O)c1ccc(F)cc1)CC31CN(C(C)=O)C1	-4.3	-47.0
C[C@@H]1CN([C@@H](C)CO)C(=O)Cc2cc(NC(=O)NC3CCCCC3)ccc2O[C@H]1CN(C)C(=O)Nc1cccc2ccccc12	-13.7	-91.7*
COc1ccc(NC(=O)N(C)C[C@@H]2OCc3ccccc3-c3c(n(C)c4ccccc34)C(=O)N([C@@H](C)CO)C[C@@H]2C)c(OC)c1	-1.1	-83.3*
COc1ccc(NC(=O)N(C)C[C@H]2OCc3ccccc3-c3c(n(C)c4ccccc34)C(=O)N([C@@H](C)CO)C[C@@H]2C)c(OC)c1	-4.8	-85.2*
CO[C@H]1CN(C)C(=O)c2ccc(NC(=O)NC(C)C)cc2OC[C@@H](C)N(C(=O)CN(C)C)C[C@@H]1C	.	3.5
C[C@@H]1CN([C@H](C)CO)C(=O)c2cccc(NC(=O)c3nc4ccccc4s3)c2O[C@H]1CN(C)Cc1ccc(C(=O)Nc2ccccc2N)cc1	.	-91.6*
CCCN(C)C[C@H]1OCCCC[C@H](C)Oc2ccc(NS(=O)(=O)c3ccc(F)cc3)cc2C(=O)N([C@@H](C)CO)C[C@@H]1C	11.8	-85.0*
O=S(=O)(c1ccccc1)N1C[C@@H]2N[C@H](C1)C2c1ccc(/C=C/c2ccccc2)cc1 (some centres not stated)	-96.3*!	-36.6
Cc1ccc(-c2ccc([C@H]3[C@H](CO)N4CCCCN(C(=O)Nc5cccc(F)c5)C[C@@H]34)cc2)cc1	-99.1*	16.0
N#C[C@@H]1[C@H](c2ccccc2-c2cccc(F)c2)[C@H](CO)N1C(=O)C1CC1	-1.3	-82.9*
C[C@H](CO)N1C[C@H](C)[C@H](CN(C)C)Oc2c(NC(=O)CCCCCC(=O)Nc3ccccc3N)cccc2C1=O	4.7	21.7
COC(=O)[C@H]1[C@H](CO)[C@H]2Cn3c(ccc(/C=C/c4ccccc4)c3=O)[C@H]2N1C(=O)CC1CC1	3.7	1.7
C[C@@H]1CN([C@@H](C)CO)C(=O)c2c(c3ccccc3n2C)-c2ccccc2CO[C@@H]1CN(C)S(=O)(=O)c1ccsc1	-4.3	-32.7
COc1ccc2c3c(n(C)c2c1)[C@@H](CO)N(Cc1ccc2c(c1)OCO2)CC31CN(C(=O)c2ccc3c(c2)OCO3)C1	18.8	-85.0*
CCC(=O)N1CC2(CN(C(=O)Cc3ccccc3)C2)c2c(n(C)c3cc(OC)ccc23)[C@@H]1CO	1.9	-36.7
